# Screening results: PubChem, Sanford-Burnham Center for Chemical Genomics
# Only some compounds are listed: those with a hit (about 4% of all), similar ones and a draw of the others.
# tim10-1 inh: inhibits growth of tim10-1 mutant yeast; S. cerevisiae tim10-1 ts strain growth, BacTiter-Glo, 24 h; inhibition, % at 20 µM; 330,000 compounds, 2.2% hits;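 active means inhibition of at least 40%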;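 further: mutant grown at 25 °C; 0% = DMSO wells with yeast and 100% = wells holding no yeast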
# TIM10 inh: inhibits growth of TIM10 yeast strain; S. cerevisiae TIM10 strain growth, BacTiter-Glo luminescence, 24 h; inhibition, % at 10 µM; 330,000 compounds, 1.4% hits;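 active means inhibition of 40% or more at the single tested concentration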;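 further: wild-type TIM10 isogenic control strain grown at permissive 25 °C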
# NALP1 yeast inh: inhibitors of NALP1 inflammasome in yeast; AID 2071; 280,000 compounds, 0.61% hits; S. cerevisiae NALP1/ASC/caspase-1 growth, X-gal OD620, 72 h; inhibition, % at 10 µM; in the data active means inhibition mostly above about 24%, no sharp cut-off; inactive means mostly below about 32%
# tim23-1 inh: inhibits growth of tim23-1 mutant yeast; inhibition, % at 20 µM; S. cerevisiae tim23-1 growth, BacTiter-Glo luminescence, 24 h; AID 463212; 330,000 compounds, 1.3% hits;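 active means growth inhibition of the mutant yeast at or above 50%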;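 further: temperature-sensitive mutant grown at 25 °C; plate controls were DMSO-treated mutant yeast for no effect and medium wells lacking yeast for full effect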
# NALP3 yeast inh: blocks the NALP3 inflammasome reconstituted in yeast; Yeast reconstituted NLRP3/ASC/caspase-1, beta-gal luminescence, 24 h; inhibition, % at 10 µM; 330,000 compounds, 0.39% hits; AID 2825;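 active means inhibition of 50% or more; inactive means inhibition below 50%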;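 further: plate controls were induced DMSO wells for no effect and uninduced yeast grown without galactose for full effect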
# tim23-1 conf: confirmation of tim23-1 mutant yeast growth inhibitors. S. cerevisiae tim23-1 growth, BacTiter-Glo luminescence, 24 h. 4,400 compounds, 83% hits. shares compounds with tim23-1 inh. inhibition, % at 20 µM;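 active means inhibition above about 39% in either of two replicate wells at 20 µM, limit read from the data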;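 further: temperature-sensitive tim23-1 mutant grown at 25 °C; 0% = DMSO wells with yeast and 100% = medium wells without yeast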
# * = called active by the depositor; x = no result shown.
SMILES,tim10-1 inh,TIM10 inh,NALP1 yeast inh,tim23-1 inh,NALP3 yeast inh,tim23-1 conf
COCC(=O)Nc1c(C(=O)Nc2ccc3c(c2)OCO3)oc2ccccc12,-11.8,-0.5,21.3,5.7,6.2,x
C=CCn1c(COc2ccccc2)nnc1SC(C)C(=O)N/N=C/c1cc(Cl)ccc1O (stereo not drawn),39.8,38.1,0.7,43.5,22.2,x
O=Cc1cn(CCOc2ccccc2F)c2ccccc12,13.6,4.9,12.9,51.1*,24.7,37.7*
CN(CC(=O)Nc1ccccc1Br)C(=O)CN1CCN(c2ccccc2Cl)CC1,-18.0,-8.5,x,24.6,9.9,x
Cc1cccnc1NC(=O)CCC(=O)c1cccs1,0.7,6.6,x,6.7,17.0,x
COc1ccccc1CNC(=O)CN1C(=O)NC2(CCC(C)CC2)C1=O (stereo not drawn),-1.0,-13.0,x,3.8,-7.1,x
O=c1oc(-c2ccccc2F)nc2c1cnn2-c1ccccc1,32.9,39.3,7.3,55.8*,5.8,54.0*
COc1ccc(S(=O)(=O)N2CCN(C(=O)c3ccc4ccccc4n3)CC2)cc1,37.6,35.6,x,57.8*,22.0,61.0*
COc1ccccc1CN(C(=O)CNC(=O)c1ccco1)C(C(=O)NCC1CCCO1)c1ccc(OC)c(OC)c1 (stereo not drawn),17.4,17.2,16.4,4.5,10.2,x
Cc1cc(NC(=O)COC(=O)c2ccc(OC(F)(F)F)cc2)no1,7.8,-1.9,x,14.5,22.0,x
CC(C)CCNc1nc(N)c([N+](=O)[O-])c(N2CCCCCC2)n1,20.8,26.1,14.9,50.0*,40.9,32.0
Cn1c(=O)c(C(=O)NCc2ccccc2)c(O)c2ccccc21,-15.7,-1.5,2.2,53.7*,21.7,26.5
Cc1nc2sc(C(c3ccc(Cl)cc3)N3CCOCC3)c(O)n2n1 (stereo not drawn),-0.9,1.4,12.7,52.9*,4.3,7.5
O=C(Nc1ccccc1)Oc1cccc(Br)c1,-10.1,12.5,-17.7,6.4,1.5,x
Cc1cc2nc(-c3ccc(SCC(=O)NC(C)C)nc3)[nH]c2cc1C,-2.2,1.0,8.9,5.1,1.0,x
COc1ccc(CNC(=O)CN2CCN(S(=O)(=O)c3ccccc3)CC2)cc1,19.9,13.6,x,24.6,6.4,x
O=C(Cn1c(=O)cnc2ccccc21)NC1CCC(O)CC1 (stereo not drawn),-1.0,-7.6,x,-5.6,11.9,x
CC(Sc1nc(NCc2ccccc2)nc(N(C)C)n1)C(=O)Nc1ccccc1 (stereo not drawn),34.4,29.7,-1.4,36.1,11.8,x
O=C(O)C(Oc1ccc2ccccc2c1)c1ccccc1 (stereo not drawn),-16.1,3.6,x,97.2*,10.1,7.7
CCN1/C(=C/c2sc(-c3ccccc3C)c[n+]2C)Sc2ccccc21,x,x,7.7,x,x,x
Cc1cc(CN2CCCC(C(=O)Nc3ccc(-c4nc5ccccc5[nH]4)cc3)C2)n[nH]1 (stereo not drawn),-18.7,1.9,-6.8,-3.5,2.0,x
COc1ccc(CCNC(=S)Nc2ccc(C(C)C)cc2)cc1,21.9,36.4,x,50.8*,22.3,34.3
O=c1cc(CSc2ccc(S(=O)(=O)N3CCCCC3)cn2)nc2sccn12,27.4,14.6,-4.8,66.2*,6.1,37.8
NNC(=O)c1[nH]c2ccc(Br)cc2c1-c1ccccc1,20.1,22.5,12.1,53.5*,15.4,49.8*
COc1ccc(-c2noc(CNC(=O)c3ccc4c(c3)OCO4)n2)cc1,-38.2,3.4,1.7,52.7*,16.7,37.7
SMILES,tim10-1 inh,TIM10 inh,NALP1 yeast inh,tim23-1 inh,NALP3 yeast inh,tim23-1 conf
COc1ccccc1CNC(=O)C(C)n1nc(C)n2c(cc3occc32)c1=O (stereo not drawn),16.9,-11.5,-12.7,13.3,3.9,x
COc1cccc(NC(=O)COC(=O)CCC(=O)c2cccs2)c1,6.3,5.4,x,24.2,5.1,x
O=C(c1ccco1)N1CCN(CCOCCOc2cccc3ccccc23)CC1,9.8,11.7,-17.5,13.7,32.8,x
N#Cc1nc(-c2cccc3ccccc23)oc1NCC1CCCO1 (stereo not drawn),29.5,33.1,7.2,53.9*,1.2,51.6*
Clc1ccc(-c2csc3ncnc(Cl)c23)cc1,9.1,-12.9,20.2,59.7*,-7.5,41.6*
Cc1sc2nc(-c3ccc(Br)cc3)oc(=O)c2c1C,9.0,-2.1,2.7,14.1,7.3,x
COc1ccc(NC(=O)/C(C#N)=C/c2cccnc2)c(OC)c1,31.1,26.8,-11.9,50.3*,22.0,43.6*
COc1ccc(N2C(=O)CC(NCc3cccs3)C2=O)cc1 (stereo not drawn),-3.8,1.1,-30.8,54.6*,1.8,12.9
